Source: PubChem BioAssay (NCI)
Several values for one entry are separate records, joined by “and”; a condition that tells them apart may be missing. Equal values may be shown once. The panel holds about 83,000 compounds, 20% with a hit somewhere; the sample as a whole holds those more often.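 In brief: 96-well plates, 48 h treatment, single concentration, percent growth endpoint.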 Activity calls are given as the source filed them. Rule for the calls: active = growth percent below 10; inactive = the rest.

Assays:
Test in all cases: NCI-60 one-dose screen, 48 h (100 = growth as untreated, 0 = no growth, -100 = all killed)
Conditions in all cases: 10 µM unless noted
SK-MEL-2 melanoma = system: SK-MEL-2 melanoma
EKVX NSCLC = system: EKVX NSCLC
SN12C renal = system: SN12C renal
UO-31 renal = system: UO-31 renal
TK-10 renal = system: TK-10 renal
ACHN renal = system: ACHN renal
CAKI-1 renal = system: CAKI-1 renal
A498 renal = system: A498 renal
CCRF-CEM leukemia = system: CCRF-CEM leukemia
MOLT-4 leukemia = system: MOLT-4 leukemia

SMILES | growth (SK-MEL-2 melanoma) | growth (EKVX NSCLC) | growth (SN12C renal) | growth (UO-31 renal) | growth (TK-10 renal) | growth (ACHN renal) | growth (CAKI-1 renal) | growth (A498 renal) | growth (CCRF-CEM leukemia) | growth (MOLT-4 leukemia)
N#Cc1ccc(C(=O)NNC(=O)CSc2nc3sc4c(c3c(=O)n2-c2ccc(Cl)cc2)CCCC4)cc1 | 94.2% (inactive) | 54.3% (inactive) | 41.7% (inactive) | 42.7% (inactive) | 115% (inactive) | 71.2% (inactive) | 53.1% (inactive) | 89.2% (inactive) | 48.9% (inactive) | 46.3% (inactive)
C=CC[n+]1cccc2c3ccccc3ccc21 | 63.3% (inactive) | 23.7% (inactive) | 8.67% (active) | 56.5% (inactive) | 67.1% (inactive) | 88% (inactive) | 60.6% (inactive) | 48.6% (inactive) | 47.3% (inactive) | 47.9% (inactive)
Nc1cc2ccccc2c(=O)n1NC(=O)c1ccc(Br)cc1 | 108% (inactive) | 83.2% (inactive) | 95.5% (inactive) | 74.9% (inactive) | 116% (inactive) | 104% (inactive) | 83.8% (inactive) | 189% (inactive) | 86.4% (inactive) | 90.8% (inactive)
C=CCSc1nnc(-c2ccc(-c3nc4ccc(Cl)cc4[nH]3)cc2)o1 | 38.7% (inactive) | 60.8% (inactive) | 63.1% (inactive) | 78.4% (inactive) | 90.3% (inactive) | 78.8% (inactive) | 49.2% (inactive) | 106% (inactive) | 37.1% (inactive) | 48.9% (inactive)
C/C(=N\Nc1ccc(C(=O)O)cc1)c1cnn(-c2cc(=O)[nH]c3ccc(C)cc23)c1C | 106% (inactive) | 93% (inactive) | 92.6% (inactive) | 67.9% (inactive) | 104% (inactive) | 99.4% (inactive) | 89.7% (inactive) | 108% (inactive) | 93% (inactive) | 97.8% (inactive)
O=C1NC(=S)/C(=C/c2cn(-c3ccccc3)nc2-c2ccccc2)S1 | -4.17% (active) | 2.24% (active) | 16% (inactive) | 16.7% (inactive) | 34.3% (inactive) | 20.1% (inactive) | 28.3% (inactive) | -4.62% (active) | 30.9% (inactive) | 33.5% (inactive)
COc1cccc(C(N)=Nc2ccc(OCCCCCCCCn3cncn3)cc2)c1 | 14% (inactive) | 37.4% (inactive) | 20.6% (inactive) | 39.5% (inactive) | 57% (inactive) | 28% (inactive) | 40.3% (inactive) | 94.3% (inactive) | 16.4% (inactive) | 16.8% (inactive)
COc1cc(C2CC(c3ccc(F)cc3)=Nc3c(N)nc(N)nc3N2)ccc1Oc1nc(Nc2ccc(F)cc2)nc(N(C)C)n1 (stereo not given) | 19.2% (inactive) | 56.4% (inactive) | 79.7% (inactive) | 48% (inactive) | 88.7% (inactive) | 51.4% (inactive) | 40.5% (inactive) | 74% (inactive) | 44.2% (inactive) | 1.16% (active)
O=C(CSc1nnc(-c2ccc(-c3nc4ccccc4[nH]3)cc2)o1)Nc1ccccc1 | 91.4% (inactive) | 93.9% (inactive) | 79.7% (inactive) | 104% (inactive) | 106% (inactive) | 23.1% (inactive) | 86% (inactive) | 130% (inactive) | 59% (inactive) | 27.4% (inactive)
NS(=O)(=O)c1ccc(Nc2nc(N/N=C/c3cc(Br)c(O)c(Br)c3)nc(Nc3ccccc3)n2)cc1 | -5.4% (active) | 86.3% (inactive) | 46.3% (inactive) | 85.3% (inactive) | 113% (inactive) | 92.3% (inactive) | 94.4% (inactive) | 102% (inactive) | 10.5% (inactive) | -8.36% (active)
N#C/C(=C/c1ccc(Cl)cc1)c1nnc(NC(=O)c2ccc(-n3c(=O)[nH]c4ccccc4c3=O)cc2)s1 | 91.6% (inactive) | 86% (inactive) | 61.1% (inactive) | 77.8% (inactive) | 114% (inactive) | 84.3% (inactive) | 95.5% (inactive) | 116% (inactive) | 97.9% (inactive) | 94.9% (inactive)
CC(=O)Nc1cccc(-n2c(COc3ccc(Br)cc3)nc3ccccc32)c1 | 95.4% (inactive) and 112% (inactive) | 98.1% (inactive) and 103% (inactive) | 104% (inactive) and 110% (inactive) | 69.3% (inactive) and 86.1% (inactive) | 119% (inactive) and 110% (inactive) | 79.6% (inactive) and 107% (inactive) | 72.4% (inactive) and 101% (inactive) | 105% (inactive) and 124% (inactive) | 95.9% (inactive) and 98.5% (inactive) | 84.6% (inactive) and 101% (inactive)
CCOc1ccc2[nH]c(=O)c(C(c3nnnn3CC3CCCO3)N3CCN(Cc4ccccc4)CC3)cc2c1 (stereo not given) | 102% (inactive) | 86.9% (inactive) | 88.2% (inactive) | 99.9% (inactive) | 114% (inactive) | 61.2% (inactive) | 76.3% (inactive) | 76% (inactive) | 93.7% (inactive) | 101% (inactive)
Nc1ccc(-c2ccc3ncnc(N4CCc5cc(F)c(Cl)cc54)c3c2)cn1 | 29% (inactive) | -29.2% (active) | 19.2% (inactive) | 3.05% (active) | -7.15% (active) | 8.96% (active) | 5.25% (active) | -13.2% (active) | 10.6% (inactive) | 1.81% (active)
Cc1ccc(-c2cc(C(=O)N=Nc3c(O)[nH]c4ccc(F)cc34)c3ccccc3n2)cc1 | 107% (inactive) | 29.8% (inactive) | 18.1% (inactive) | 77.5% (inactive) | 106% (inactive) | 42.8% (inactive) | 62.9% (inactive) | 187% (inactive) | 92.4% (inactive) | 65.3% (inactive)
CCOc1ccccc1NC(=O)N/C(N)=N/c1nc2ccccc2s1 | 38.7% (inactive) | 42.9% (inactive) | 8.49% (active) | 44.6% (inactive) | 63% (inactive) | 18.5% (inactive) | 17.8% (inactive) | 90.9% (inactive) | 0.25% (active) | 7.53% (active)
O=C1C=CC(=CC=C2N(Cc3ccc4ccccc4c3)c3ccccc3N2Cc2ccc3ccccc3c2)C=C1 | -12.8% (active) and -12.7% (active) | 33.7% (inactive) and 32.9% (inactive) | 6.94% (active) and 13.3% (inactive) | 103% (inactive) and 98.5% (inactive) | 63.6% (inactive) and 74% (inactive) | 77.2% (inactive) and 78.6% (inactive) | 77.6% (inactive) and 70.8% (inactive) | 106% (inactive) and 109% (inactive) | 21.7% (inactive) and 10.9% (inactive) | 22.5% (inactive) and 17.6% (inactive)
O=Cc1cncc(-c2ccc3ncnc(N4CCc5cc(F)c(Cl)cc54)c3c2)c1 | 24.5% (inactive) | 0.858% (active) | 23.2% (inactive) | 10.7% (inactive) | 4.74% (active) | 11.5% (inactive) | 12.5% (inactive) | -30.4% (active) | 16.6% (inactive) | -30.6% (active)
